Measurements taken from PubChem BioAssay (NCATS).
Results filed as inconclusive are left out. Active and inactive are the calls of the source. Unless noted, the call rests on the fitted dose curve; in most records, active means well fitted curve in the direction sought with a large enough effect; inconclusive means small, poorly fitted or top-dose-only effect, or another doubt; inactive means no such curve, though single readings can be large; an effect the other way counts as inactive or inconclusive.

Key:
[1] = AP1 Signaling Pathway (AID 357; active means well fitted curve in either direction with a large enough effect, not every such curve was filed as active;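 further: ME-180 reporter cells stimulated with EGF at its EC50 level; on the % scale 0 is the no-effect control and ±100 the full control effect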)
Outline: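 Titration-series screen for positive or negative modulators of EC50 EGF-induced signaling in ME-180 cells carrying an AP-1-driven beta-lactamase reporter. After 5 hours at 37 degrees Celsius, CCF4 460nm/530nm emission ratio gave %Activity; AC50 values derived.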

[2] = Stat Signaling Pathway (AID 446; active means well fitted curve in either direction with a large enough effect, not every such curve was filed as active;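 further: ME-180 cervical cancer cells given 40 pM IL-6 alongside compound; SIE-controlled beta-lactamase reporter measured as 460/530 nm FRET emission ratio; on the % scale 0 is the no-effect control and ±100 the full control effect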)
Outline: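 Normalization used AC90 stimulation (300 pM IL-6) and AC90 inhibition (125 nM pan-JAK inhibitor at 40 pM IL-6). The underlying signal is SIE-driven beta-lactamase in ME-180 cells after 5 h IL-6 exposure with compound.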

[3] = molecular target: Glucocorticoid receptor (Homo sapiens) (UniProt P04150); assay: GR-GFP Redistribution (AID 450;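 active means compounds whose dose series gives a full or clear partial fitted curve of increased nuclear translocation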; further: potency means the concentration at half of the fitted maximal effect); details: U2OS GR-GFP nuclear translocation, laser cytometry, 2 h
Glucocorticoid receptor (Homo sapiens), sequence (P04150 whole entry, looked up, the tested form may be a part): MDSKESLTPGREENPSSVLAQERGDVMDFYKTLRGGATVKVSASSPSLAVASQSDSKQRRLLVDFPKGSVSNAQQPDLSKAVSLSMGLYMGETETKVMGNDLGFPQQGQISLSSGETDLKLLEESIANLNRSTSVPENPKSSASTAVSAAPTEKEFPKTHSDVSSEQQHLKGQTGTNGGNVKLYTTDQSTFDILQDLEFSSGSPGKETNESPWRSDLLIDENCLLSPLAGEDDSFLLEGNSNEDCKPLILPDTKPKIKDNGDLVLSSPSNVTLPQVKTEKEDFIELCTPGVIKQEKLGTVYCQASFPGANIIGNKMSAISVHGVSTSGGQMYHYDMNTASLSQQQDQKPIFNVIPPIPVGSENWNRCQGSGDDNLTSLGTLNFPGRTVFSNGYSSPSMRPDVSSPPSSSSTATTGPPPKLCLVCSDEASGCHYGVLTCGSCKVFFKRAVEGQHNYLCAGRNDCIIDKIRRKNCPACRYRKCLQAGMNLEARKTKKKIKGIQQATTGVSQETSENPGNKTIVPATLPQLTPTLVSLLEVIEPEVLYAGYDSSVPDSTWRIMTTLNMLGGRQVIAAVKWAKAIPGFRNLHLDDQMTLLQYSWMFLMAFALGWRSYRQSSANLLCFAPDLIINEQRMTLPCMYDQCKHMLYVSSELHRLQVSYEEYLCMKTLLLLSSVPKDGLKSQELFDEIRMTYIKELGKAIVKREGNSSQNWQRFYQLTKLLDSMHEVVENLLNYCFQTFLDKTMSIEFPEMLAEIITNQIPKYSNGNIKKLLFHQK

[4] = molecular target: Glucocorticoid receptor (Homo sapiens) (UniProt P04150); assay: GR-EFC Redistribution (AID 451; calls by dose curve; further: potency means the concentration at half of the fitted maximal effect); details: CHO-K1 GR-EFC translocation, beta-gal luminescence, 2 h
Outline: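 Translocation of GR-ED fusion to nuclear EA restores b-gal, read by luminescence after 1 h room-temperature detection. Engineered CHO-K1 biosensor cells, 1,000/well, exposed 2 h at 37 C to titrations up to 46 uM final.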

[5] = molecular target: Mitogen-activated protein kinase 10 (Mus musculus) (UniProt Q61831); assay: JNK3 AlphaScreen Assay (AID 530; active means well fitted curve in either direction with a large enough effect, not every such curve was filed as active;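 further: kinase came from lysate of stimulated human HepG2 cells; signal reports phosphorylation of biotinylated GST-cJun 1-79 at Ser73 with 10 µM ATP; on the % scale 0 is the no-effect control and ±100 the full control effect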)
Outline: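 qHTS titrations with 15 min compound pre-incubation before adding ATP (10 uM final). Read-out: AlphaScreen of Ser73-phosphorylated biotin-GST-cJun using HepG2 lysate JNK3 activated by IL-1β and TNFα.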

[6] = molecular target: 3',5'-cyclic-AMP phosphodiesterase 4B (Homo sapiens) (UniProt Q07343); assay: qHTS Assay for Inhibitors of PDE-IV (AID 607; active means well fitted activation curve with a large enough effect in the main read-out, with a control signal flat, not every such curve was filed as active; further: % of control where 0% means no effect)
3',5'-cyclic-AMP phosphodiesterase 4B (Homo sapiens), sequence (Q07343 whole entry, looked up): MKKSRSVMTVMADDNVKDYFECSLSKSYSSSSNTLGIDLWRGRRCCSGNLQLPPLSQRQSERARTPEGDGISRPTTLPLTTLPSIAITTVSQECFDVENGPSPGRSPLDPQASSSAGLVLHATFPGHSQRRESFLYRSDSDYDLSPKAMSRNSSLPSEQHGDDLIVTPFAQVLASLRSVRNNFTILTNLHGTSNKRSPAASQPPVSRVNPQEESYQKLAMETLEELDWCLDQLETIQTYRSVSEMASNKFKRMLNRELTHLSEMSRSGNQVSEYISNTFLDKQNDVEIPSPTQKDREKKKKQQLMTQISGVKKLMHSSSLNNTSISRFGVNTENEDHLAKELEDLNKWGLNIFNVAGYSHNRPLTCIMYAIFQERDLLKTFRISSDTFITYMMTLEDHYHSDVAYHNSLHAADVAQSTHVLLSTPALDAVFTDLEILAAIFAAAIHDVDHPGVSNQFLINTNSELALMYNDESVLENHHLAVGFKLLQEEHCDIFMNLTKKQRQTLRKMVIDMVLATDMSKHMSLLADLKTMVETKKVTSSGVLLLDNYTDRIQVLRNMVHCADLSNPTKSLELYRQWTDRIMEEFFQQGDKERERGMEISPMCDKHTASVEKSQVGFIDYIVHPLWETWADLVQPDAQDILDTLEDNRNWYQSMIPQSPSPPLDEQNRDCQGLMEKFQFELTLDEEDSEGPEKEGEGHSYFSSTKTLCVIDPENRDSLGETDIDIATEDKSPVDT
Outline: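 HEK293 ACTOne cells with CNG channel (1000/well), endogenous PDE4; membrane potential dye, compounds up to 22.9 uM final. Fluorescence Ex 535/Em 590; RO 20-1724 (100 uM final) as reference.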

[7] = qHTS Assay for Lipid Storage Modulators (AID 1519; calls by dose curve); details: Drosophila S3 cells, BODIPY lipid droplet/cell ratio, laser cytometry, cells loaded with oleic acid
Outline: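 Cells seeded at 5,000 per well were treated with compounds over a concentration series and loaded with oleic acid (400 uM, as added). Lipid droplet fluorescence (488 nm excitation, 500-530 nm channel) was read by laser-scanning cytometry and normalized to 20 uM Triacsin C.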

[8] = molecular target: Ubiquitin carboxyl-terminal hydrolase 1 (Homo sapiens) (UniProt O94782); assay: Inhibitors of USP1/UAF1: Pilot qHTS (AID 504865);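 further: rhodamine fluorescence freed from ubiquitin-rhodamine substrate followed over time; top concentration of the series differs between compounds; on the % scale 0 is the no-effect control and ±100 the full control effect; nearly all actives have a fitted effect of over 35% in size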
Ubiquitin carboxyl-terminal hydrolase 1 (Homo sapiens), sequence (O94782 whole entry, looked up): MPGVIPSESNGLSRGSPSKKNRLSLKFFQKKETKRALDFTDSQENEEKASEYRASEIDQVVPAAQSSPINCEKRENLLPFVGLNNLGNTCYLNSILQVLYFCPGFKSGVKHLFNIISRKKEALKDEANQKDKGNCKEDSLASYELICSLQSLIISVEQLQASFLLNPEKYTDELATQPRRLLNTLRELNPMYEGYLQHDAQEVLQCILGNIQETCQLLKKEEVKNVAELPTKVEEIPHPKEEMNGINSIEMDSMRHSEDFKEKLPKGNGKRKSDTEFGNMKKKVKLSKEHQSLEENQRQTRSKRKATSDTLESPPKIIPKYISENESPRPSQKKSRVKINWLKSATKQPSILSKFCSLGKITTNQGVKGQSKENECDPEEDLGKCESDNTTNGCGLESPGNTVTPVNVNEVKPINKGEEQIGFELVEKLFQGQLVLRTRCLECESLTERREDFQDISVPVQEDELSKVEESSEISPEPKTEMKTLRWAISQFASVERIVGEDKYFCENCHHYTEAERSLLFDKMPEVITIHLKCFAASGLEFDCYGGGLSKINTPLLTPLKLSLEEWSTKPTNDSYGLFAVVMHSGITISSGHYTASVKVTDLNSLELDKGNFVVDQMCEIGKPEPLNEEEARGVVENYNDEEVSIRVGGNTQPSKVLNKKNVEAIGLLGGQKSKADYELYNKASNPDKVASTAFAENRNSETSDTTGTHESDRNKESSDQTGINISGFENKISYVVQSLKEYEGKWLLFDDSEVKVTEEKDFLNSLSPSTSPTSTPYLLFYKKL
Outline: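 1nM USP1/UAF1 + cpd, 15 min RT; start w/ Ub-Rho 150nM final; kinetic FL 480/540 nm, 6 reads q60 s. Buffer 50mM HEPES pH 7.8, 0.5mM EDTA, 1mM TCEP, 0.01% Tween-20, 0.1 mg/ml BSA.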

[9] = molecular target: Cytochrome P450 1A2 (Homo sapiens) (UniProt P05177); assay: p450-cyp1a2 (AID 410; calls by dose curve; further: potency means the concentration at half of the fitted maximal effect;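 on activity change, negative = inhibition: -100% = full effect of reference inhibitor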)
Cytochrome P450 1A2 (Homo sapiens), sequence (P05177 whole entry, looked up): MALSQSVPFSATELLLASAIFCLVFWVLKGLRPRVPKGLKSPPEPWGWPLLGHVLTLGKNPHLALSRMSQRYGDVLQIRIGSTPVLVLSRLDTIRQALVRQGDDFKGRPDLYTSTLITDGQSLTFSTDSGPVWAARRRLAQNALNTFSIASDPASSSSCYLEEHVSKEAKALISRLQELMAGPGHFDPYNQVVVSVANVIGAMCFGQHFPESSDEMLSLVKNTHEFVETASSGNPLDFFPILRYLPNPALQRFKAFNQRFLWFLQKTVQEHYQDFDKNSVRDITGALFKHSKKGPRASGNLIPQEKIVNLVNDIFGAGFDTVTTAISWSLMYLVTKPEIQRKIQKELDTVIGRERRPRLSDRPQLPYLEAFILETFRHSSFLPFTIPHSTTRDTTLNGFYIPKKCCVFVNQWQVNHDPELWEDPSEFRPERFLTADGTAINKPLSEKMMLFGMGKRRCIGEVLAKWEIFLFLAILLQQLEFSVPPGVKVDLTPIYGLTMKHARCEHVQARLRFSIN
Outline: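 Luminescent demethylation readout: Luciferin-ME (100uM, equal to Km) turned over by 20nM CYP1A2 for 60 min at room temperature after NADPH regeneration addition, following 10 min compound preincubation. Normalization used 57 uM furafylline as full inhibition.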

[10] = NFAT Signaling Pathway (AID 444; active means well fitted curve in either direction with a large enough effect, not every such curve was filed as active;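 further: carbachol stimulus at about its EC50 of 1 µM final; on the % scale 0 is the no-effect control and ±100 the full control effect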); details: Jurkat NFAT-bla M1, carbachol, beta-lactamase ratio, 5 h; at 17.2 µM (top of the series)
Outline: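 Read-out: CCF4 FRET ratio (460 nm/530 nm) after 1 h RT dye loading, used for %activity and AC50 from titration series. Cells: Jurkat NFAT-β-lactamase/M1 line, treated with compound plus 1 uM carbachol for 5 h, 37 °C.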

[11] = molecular target: ATP-dependent 6-phosphofructokinase (Trypanosoma brucei brucei) (UniProt O15648); assay: qHTS Assay to Find Inhibitors of T. brucei phosphofructokinase: hit validation (AID 492961)
ATP-dependent 6-phosphofructokinase (Trypanosoma brucei brucei), sequence (O15648 whole entry, looked up): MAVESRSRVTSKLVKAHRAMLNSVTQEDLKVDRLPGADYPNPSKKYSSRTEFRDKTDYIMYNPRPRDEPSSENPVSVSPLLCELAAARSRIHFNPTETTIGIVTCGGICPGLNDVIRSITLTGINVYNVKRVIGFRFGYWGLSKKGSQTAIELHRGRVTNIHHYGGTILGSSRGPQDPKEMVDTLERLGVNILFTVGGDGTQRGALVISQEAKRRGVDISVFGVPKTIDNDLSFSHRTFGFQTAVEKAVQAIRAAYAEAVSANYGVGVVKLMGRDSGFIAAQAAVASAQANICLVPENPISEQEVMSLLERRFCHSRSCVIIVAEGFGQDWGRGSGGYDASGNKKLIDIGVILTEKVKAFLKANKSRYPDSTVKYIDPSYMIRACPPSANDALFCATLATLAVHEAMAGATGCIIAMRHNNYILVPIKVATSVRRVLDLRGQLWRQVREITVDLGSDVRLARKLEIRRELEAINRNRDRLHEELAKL
Outline: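 ADP-Glo luminescence read-out of ADP formed by 1.25 nM PFK from 0.1 mM ATP and 0.5 mM F6P (TEA pH 8.0, 45 min, RT). Compounds titrated; activity normalized to no-enzyme and full-enzyme controls.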

[12] = molecular target: Luciferin 4-monooxygenase (Photinus pyralis) (UniProt P08659); assay: Biochemical firefly luciferase enzyme assay for NPC (AID 624030);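 further: purified P. pyralis luciferase at 10 nM with luciferin and ATP substrate; 0% = DMSO and -100% = full luciferase inhibition by PTC124 control; nearly all actives have a fitted effect of over 70% in size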
Luciferin 4-monooxygenase (Photinus pyralis), sequence (P08659 whole entry, looked up): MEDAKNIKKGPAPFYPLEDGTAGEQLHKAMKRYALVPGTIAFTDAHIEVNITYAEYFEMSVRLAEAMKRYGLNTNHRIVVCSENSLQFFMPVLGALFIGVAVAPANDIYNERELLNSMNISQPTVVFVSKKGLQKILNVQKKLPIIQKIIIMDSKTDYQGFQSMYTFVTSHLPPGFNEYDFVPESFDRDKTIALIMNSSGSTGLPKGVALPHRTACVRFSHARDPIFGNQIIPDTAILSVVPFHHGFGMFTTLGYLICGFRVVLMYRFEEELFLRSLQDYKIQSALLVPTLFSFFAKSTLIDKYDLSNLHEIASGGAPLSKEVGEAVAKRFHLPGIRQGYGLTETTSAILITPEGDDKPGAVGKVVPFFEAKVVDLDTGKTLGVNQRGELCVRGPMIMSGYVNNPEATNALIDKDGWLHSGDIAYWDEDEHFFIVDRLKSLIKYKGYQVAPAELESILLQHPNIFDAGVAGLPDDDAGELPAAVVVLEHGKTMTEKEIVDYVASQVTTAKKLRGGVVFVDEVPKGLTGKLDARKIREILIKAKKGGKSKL
Outline: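 Direct inhibition of firefly luciferase enzyme (10 nM final, 50 mM Tris Acetate) assessed by luminescence within 5 minutes. Percent activity scaled between DMSO and PTC124 positive control, with concentration-effect curves classified by fit quality and response.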

[13] = qHTS profiling for inhibitors of Plasmodium falciparum proliferation (AID 504749);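 further: 0% = DMSO vehicle and full inhibition = artemisinin control; nearly all actives have a fitted effect of over 60% in size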; details: P. falciparum in erythrocytes, SYBR Green DNA, 72 h, at 12.8 µM (top of the series)
Outline: (§1)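 SYBR Green fluorescence of parasite DNA, read after lysis and overnight dark incubation, measured growth over 72 h in erythrocyte culture at 0.3% parasitemia and 2.5% hematocrit. Data normalised to DMSO and 0.29 uM artemisinin, with plate-drift correction.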

[14] = test system: C2A; assay: as above; details: P. falciparum in erythrocytes, SYBR Green DNA, 72 h; series mostly up to 28.7 µM
Outline: as §1

[15] = test system: CP192; assay: as above; details: P. falciparum in erythrocytes, SYBR Green DNA, 72 h; series mostly up to 28.7 µM
Outline: as §1

[16] = test system: CP211; assay: as above; details: P. falciparum in erythrocytes, SYBR Green DNA, 72 h; series mostly up to 28.7 µM
Outline: as §1

[17] = test system: CP266; assay: as above; details: P. falciparum in erythrocytes, SYBR Green DNA, 72 h; series mostly up to 12.8 µM
Outline: as §1

[18] = test system: CP315; assay: as above; details: P. falciparum in erythrocytes, SYBR Green DNA, 72 h; series mostly up to 28.7 µM
Outline: as §1

[19] = test system: CP329; assay: as above; details: P. falciparum in erythrocytes, SYBR Green DNA, 72 h; series mostly up to 28.7 µM
Outline: as §1

[20] = test system: FAB9; assay: as above; details: P. falciparum in erythrocytes, SYBR Green DNA, 72 h; series mostly up to 28.7 µM
Outline: as §1

[21] = measured here: cell count channel max response
[22] = measured here: lipid channel max response

C=C(C)[C@H]1[C@H]2OC(=O)[C@@H]1[C@]1(O)C[C@H]3O[C@]34C(=O)O[C@H]2[C@@]14C
-3.6%: max response [7, 21]
inactive: outcome [1] | outcome [2] | Potency [3] > 20.6 µM | Potency [4] > 20.6 µM | outcome [5] | Potency [6] | activity change, negative = inhibition ([7]; at 25.7 µM (top of the series)) -0.482% | Potency [8]
-3.43%: max response [7, 22]

CN1[C@@H]2CC[C@H]1CC(O)C2 (some centres not stated)
-25.1%: max response [7, 22]
-19.1%: max response [7, 21]
inactive: Potency [9] | activity change, negative = inhibition [10] -15.4% | outcome [2] | outcome [5] | activity change, negative = inhibition ([7]; at 25.7 µM (top of the series)) -5.91%

COc1ccc(C(=O)OC2C[C@H]3CC[C@@H](C2)N3C)cc1OC (some centres not stated)
-3.69%: max response [7, 21]
inactive: Potency [9] | outcome [2] | Potency [3] > 20.6 µM | Potency [4] > 20.6 µM | outcome [5] | Potency [6] | activity change, negative = inhibition ([7]; at 25.7 µM (top of the series)) 0.262% | Potency [8]
-3.27%: max response [7, 22]

c1cncc([C@H]2CCCCN2)c1
active: Potency [9] 0.1 µM
19.6%: max response [7, 22]
inactive: Potency [3] > 46 µM | Potency [4] > 46 µM | outcome [5] | Potency [6] | activity change, negative = inhibition ([7]; at 57.5 µM (top of the series)) 0.698%
18.4%: max response [7, 21]

COc1cc2c(c(OC)c1OC)-c1ccc(O)c(=O)cc1[C@@H](NC(C)=O)CC2
inactive: Potency [9] | Potency [3] > 46 µM | Potency [4] > 46 µM | outcome [5] | activity change, negative = inhibition ([7]; at 57.5 µM (top of the series)) 3.54%
20.6%: max response [7, 22]
16.1%: max response [7, 21]

CN[C@@H](C)[C@H]1CC[C@@H](N)[C@@H](O[C@@H]2[C@@H](O)[C@@H](O[C@H]3OC[C@@](C)(O)[C@@H](NC)[C@@H]3O)[C@H](N)C[C@@H]2N)O1 (tested in a mixture with another compound)
-11.6%: max response [7, 22]
inactive: outcome [1] | outcome [2] | outcome [5] | Potency [6] | activity change, negative = inhibition ([7]; at 25.7 µM (top of the series)) -2.96% | Potency [11] | Potency [12] | activity, negative = inhibition ([13]; parasite line A) 3.71% | Potency [14] | Potency [15] | Potency [16] | Potency [17] | Potency [18] | Potency [19] | Potency [20]
-4.43%: max response [7, 21]

C[C@@]12CC[C@H](O)C[C@@H]1CC[C@H]1[C@@H]2C[C@@H](O)[C@]2(C)[C@@H](C3=CC(=O)OC3)CC[C@]12O
-5.31%: max response [7, 21]
inactive: Potency [9] | Potency [3] > 20.6 µM | Potency [4] > 20.6 µM | outcome [5] | activity change, negative = inhibition ([7]; at 25.7 µM (top of the series)) -4.23%
-9.41%: max response [7, 22]

C[C@H]1[C@@H](O)[C@@H](C)/C=C\C=CCC\C=C/C=C\C=C/C=C[C@@H](O[C@H]2O[C@@H](C)[C@@H](O)[C@@H](N)[C@@H]2O)C[C@@H]2O[C@@](O)(C[C@@H](O)[C@H]2C(=O)O)C[C@@H](O)[C@@H](O)CC[C@@H](O)C[C@@H](O)C[C@@H](O)CC(=O)O[C@H]1C
6.3%: max response [7, 22]
inactive: outcome [1] | activity change, negative = inhibition [10] 1.26% | outcome [2] | outcome [5] | activity change, negative = inhibition ([7]; at 25.7 µM (top of the series)) -0.591%
5.63%: max response [7, 21]

Clc1ccc([C@@H](OCCN2CCCCC2)c2ccccc2)cc1
inactive: Potency [3] > 20.6 µM | Potency [4] > 20.6 µM | outcome [5] | activity change, negative = inhibition ([7]; at 25.7 µM (top of the series)) -2.71% | Potency [11] | Potency [12] | activity, negative = inhibition ([13]; parasite line A) -2.83% | activity, negative = inhibition ([13]; parasite line B) -13.1% | Potency [14] | Potency [15] | Potency [16] | Potency [17] | Potency [18] | Potency [19] | Potency [20]
active: Potency [9] 12.6 µM | activity change, negative = inhibition [10] -74.4%
-7.74%: max response [7, 22]
-5.28%: max response [7, 21]
